Source: PubChem BioAssay
Shown are actives, neighbours in structure and some others; about 3.8% of the full set was active somewhere.
SUMO Mot1 rescue – blocks SUMOylation pathway, rescuing yeast Mot1-301 growth; hit rate 1% among 320,000; AID 2716; S. cerevisiae Mot1-301 growth rescue, ATP luminescence, 38.5C; percent above DMSO median, 100 means doubled; growth rescue, % at 18.8 µM;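 active means every valid replicate shows activation above 250% relative to neutral control wells; inactive means the rest, any valid replicate at or below 250%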;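 further: OY570 slx delta 5 strain wells were the positive control but not used for scaling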
Yeast superoxide – yeast age-related superoxide inhibition as caloric restriction mimetic; hit rate 0.18% among 330,000; superoxide response (% of plate mean), % at 10 µM; S. cerevisiae aged cells, superoxide DHE fluorescence; stronger effect = lower value;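 active means superoxide response under a set limit, about three screen SD below normal, cut at about 65% in these data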;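 further: yeast aged for seven days with compound at 30 °C before DHE staining; 100% = average MFI of all compound-treated wells on the plate with controls excluded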
FAS-TE inh – FAS thioesterase (human) inhibition | P49327 | recombinant FAS-TE, OMFH fluorogenic substrate, fluorescence endpoint | inhibition, % at 15 µM | hit rate 0.67% among 360,000;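 active means compounds whose normalised, plate-corrected inhibition of enzyme fluorescence in the single-dose primary screen is 50% or more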;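 further: 0% = DMSO with enzyme and 100% = substrate without enzyme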
MPTP block – blocks calcium-induced mitochondrial swelling; isolated mouse mitochondria, Ca2+ swelling absorbance, 30 min; inhibition, % at 10 µM; hit rate 1.4% among 360,000;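 active means inhibition of 50% or more, scaled per plate between neutral and stimulator controls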;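 further: 0% = DMSO wells given calcium and 100% = 1 mM EGTA wells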
H9c2 protect – myocardial damage modulation in H9c2 cells. H9c2 cardiomyocytes, H2O2 injury protection, ATPLite, 2 h. hit rate 0.63% among 360,000. AID 588492. protection from H2O2 cell death, % at 20 µM;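 active means compounds giving at least 50% protection of heart cells from peroxide-induced death in the single-dose screen, raw or plate-pattern-corrected value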;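 further: 0% = DMSO wells with peroxide and 100% = DMSO wells without peroxide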
aDG glyco act – alpha-DG glycosylation activation; Pro5-aDG cells, alpha-DG glycosylation AlphaScreen (IIH6); 0% Pro5, 100% B10-LARGE cell signal; activation, % at 10 µM; hit rate 0.22% among 360,000;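 active means activation of at least 8% versus controls, or a plate z-score of at least 8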;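 further: Pro5 are CHO cells carrying HIG-tagged alpha-DG that lacks glycosylation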
MPTP counter – membrane potential counter-screen of mitochondrial pore inhibitors; shares compounds with MPTP block; isolated mitochondria, Rhodamine 123 fluorescence; inhibition, % at 10 µM; hit rate 78% among 5,000; AID 624504; in the data active means inhibition above about 22%;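 further: 0% = DMSO vehicle and 100% = positive control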
MPTP abs DR – dose response confirmation of mitochondrial permeability transition pore inhibitors; shares compounds with MPTP block; IC50, µM; hit rate 58% among 780; isolated mitochondria swelling, absorbance; AID 651561; in the data active means IC50 below about 20 µM
MPTP cs DR – MPTP inhibitor counter-screen activity, dose response; AID 651564; isolated mitochondria counterscreen, fluorescence read-out; shares compounds with MPTP block; IC50, µM; hit rate 49% among 780; in the data active means IC50 below about 80 µM
* hit, by the source's call; i = inactive; x = not tested or not shown.

SMILES | SUMO Mot1 rescue | Yeast superoxide | FAS-TE inh | MPTP block | H9c2 protect | aDG glyco act | MPTP counter | others
COc1ccc(C(=O)CSc2nnc(Cn3cnc4ccccc43)o2)cc1 | 6 | 92 | -6 | 84* | -11 | 4 | 66*
CCCN1CCN(CCCNC(=O)c2ccc3c(=O)n(CCc4ccccc4)c(=O)[nH]c3c2)CC1 | -4 | 92 | -2 | 70* | 4 | 0 | 0 | MPTP abs DR=i;MPTP cs DR=>80
Cc1ccc([C@H]2C(C(=O)O)=C[C@@H](C(C)(C)C)N2S(=O)(=O)c2ccc(C)cc2)cc1 | 24 | 110 | -4 | 0 | 3 | 0 | x
O=C(CSCc1ccc(Br)cc1)NC1CC1 | 12 | 96 | -2 | -1 | -3 | 0 | x
COc1cc(OC)cc(C(=O)NCC(=O)OC2CCCCC2=O)c1 (stereo not given) | -12 | 98 | -3 | -1 | 6 | 0 | x
O=C(Nc1ccccc1)c1cc([N+](=O)[O-])ccc1NC1CCCCC1 | -2 | 112 | 34 | 51* | -3 | 0 | -1 | MPTP cs DR=>80
C/C(N=Nc1nc2ccccc2s1)=N\Nc1ccccc1O | -15 | 82 | 6 | 91* | 23 | 0 | 54*
COc1cc(CNCc2ccc(SC)cc2)cc(OC)c1 | 1 | 90 | -2 | 56* | -22 | 1 | 16 | MPTP abs DR=11*;MPTP cs DR=18*
COc1ccc(N2CCN(CC(=O)Nc3cc(C)on3)CC2)cc1 | 16 | 95 | -8 | 0 | 2 | 0 | x
S=C(NCCc1ccccc1)Nc1ccc(Cl)cc1Cl | -7 | 109 | 18 | 82* | -22 | 0 | 102*
COc1ccc(NC(=S)Nc2cccc(C(F)(F)F)c2)c(C)c1 | -2 | 102 | 2 | 78* | -6 | 0 | 104*
CCOC(=O)c1c(NC(=O)C2c3ccccc3Oc3ccccc32)sc(C(C)=O)c1C | -3 | 80 | 32 | 85* | -18 | 2 | -5 | MPTP abs DR=i;MPTP cs DR=8.6*
O=C(Cc1cccc2ccccc12)Nc1ccc(OC(F)F)c(Cl)c1 | 7 | 76 | 37 | 85* | -8 | 0 | 90*
C/C(=N\NC(=O)Cn1nc(C)cc1C)c1ccc([N+](=O)[O-])cc1 | 4 | 90 | 0 | -3 | 6 | 0 | x
CN1CCC(N(C)CC(O)c2ccccc2)CC1 (stereo not given) | 8 | 105 | -4 | 0 | 7 | 0 | x
CCOC(=O)c1sc(NC(=O)CSc2nc3c(cc2C#N)CCCCC3)c(C#N)c1C | 104 | 99 | 2 | 91* | -26 | 0 | 4 | MPTP abs DR=>100;MPTP cs DR=9.8*
Cc1cccc(C)c1NC(=O)C(CCc1ccccc1)N1CCC(c2ccccc2)CC1 (stereo not given) | x | x | x | -1 | x | 0 | x
CC(=O)O[C@@H]1[C@H]2[C@@H](C[C@@H](C)[C@@H]3CCC(=O)[C@@]13C)OC(=O)[C@@H]2C | 5 | 88 | -11 | 1 | 9 | 0 | x
CC1CN(S(=O)(=O)c2cccc(C(=O)N(Cc3nnc(-c4ccccc4Cl)o3)C3CC3)c2)CC(C)O1 (stereo not given) | -6 | 104 | 0 | -1 | -3 | 1 | x
COCCN1C[C@@H](CO)O[C@@H](n2cnc3c(NCC(C)C)ncnc32)C1 | x | x | -2 | -2 | 0 | 0 | x
Cc1ccc(CNC(=O)c2ccc(S(=O)(=O)N(C)C)cc2)n1C | 104 | 106 | -6 | -2 | 4 | 0 | x
Oc1ccc(C[C@@H]2CNCCN2CC2CCCCC2)cc1 | -11 | 104 | -3 | 3 | -3 | 1 | x
Cc1ccc(S(=O)(=O)N2CCCCC2)cc1NCC(=O)Nc1ccc(Br)cc1F | x | x | 22 | 66* | -21 | 2 | 94*
Cc1ccc(SCCC(=O)N/N=C/c2ccccc2O)cc1 | 3 | 88 | 17 | 52* | 65* | 1 | 45*
CCCNC(=O)N[C@H]1C=C[C@H](CC(=O)OC)O[C@@H]1CO | x | x | x | 0 | x | 0 | x
SMILES | SUMO Mot1 rescue | Yeast superoxide | FAS-TE inh | MPTP block | H9c2 protect | aDG glyco act | MPTP counter | others
NCCCCc1ccc2ccc3cccc4ccc1c2c34 | x | x | -31 | 89* | 10 | 0 | -15 | MPTP abs DR=6.2*;MPTP cs DR=53*
CCOC(=O)CCNC(=O)CCc1nnc(CCCc2ccccc2)o1 | -3 | 100 | -4 | 0 | 6 | 0 | x
CN1CCN(CC(=O)N2c3ccccc3C(C)(c3ccccc3)CC2(C)C)CC1 (stereo not given) | 9 | 123 | -9 | 74* | -7 | 0 | -9 | MPTP abs DR=i;MPTP cs DR=>80
N#C/C(=C\c1cc(Cl)cc(Cl)c1O)C(=O)NC1CCCCC1 | -18 | 105 | 43 | 61* | -19 | 0 | 68*
CC(C)c1ccc(NC(=O)N(CCc2nc3ccccc3[nH]2)C2CCCC2)cc1 | -8 | 107 | 12 | 58* | -5 | 1 | 81*
O=c1[nH]c(=S)[nH]nc1Cc1ccccc1 | 3 | 112 | -7 | 0 | 4 | 0 | x
COC(=O)c1cccc(NC(=O)NC(=O)c2ccc(Cl)cc2)c1 | 3 | 95 | -2 | 1 | 0 | 0 | x
CCOC(=O)c1c(NC(=O)COC(=O)CCNS(=O)(=O)c2ccccc2)sc(C(=O)NC)c1C | x | x | -4 | -1 | 8 | 0 | x
O=C(CCN1C(=O)/C(=C/c2ccc(F)cc2)SC1=S)NCCCn1ccnc1 | 5 | 128 | -9 | 2 | -11 | 0 | x
Fc1ccc(CNC(=S)Nc2cccc(C(F)(F)F)c2)cc1 | 6 | 88 | 12 | 100* | -21 | 0 | 85*
Cc1cc(F)ccc1S(=O)(=O)N1CCCOC1CNC(=O)C(=O)NCC(C)C (stereo not given) | -5 | 101 | -6 | -2 | 0 | 0 | x
CC(C)(C)c1ccc(-c2nnc(SCCC#N)n2C2CCCC2)cc1 | x | 103 | 30 | 69* | -29 | 2 | 15 | MPTP abs DR=i;MPTP cs DR=23*
NC(=O)c1ccc(NC(=O)COC(=O)c2c[nH]c3ccccc23)cc1 | x | x | -6 | -1 | -1 | 0 | x
O=C(NCCc1ccc(Cl)cc1)Nc1ccc(Cl)cc1 | -1 | 85 | -1 | 78* | -5 | 0 | 98*
CCSc1nsc(NC(=O)Nc2cccc(F)c2)n1 | 58 | 107 | 11 | 98* | -16 | 0 | 80*
